Hits are enriched below; roughly 1.4% of the tested compounds scored in any of these assays.
MOR-DOR ag = OPRM1-OPRD1 heterodimerization agonism; cells, luminescence; activation, % at 9.3 µM; 0.3% of 340,000 active; AID 504326
Target sequence (P35372 whole entry, looked up): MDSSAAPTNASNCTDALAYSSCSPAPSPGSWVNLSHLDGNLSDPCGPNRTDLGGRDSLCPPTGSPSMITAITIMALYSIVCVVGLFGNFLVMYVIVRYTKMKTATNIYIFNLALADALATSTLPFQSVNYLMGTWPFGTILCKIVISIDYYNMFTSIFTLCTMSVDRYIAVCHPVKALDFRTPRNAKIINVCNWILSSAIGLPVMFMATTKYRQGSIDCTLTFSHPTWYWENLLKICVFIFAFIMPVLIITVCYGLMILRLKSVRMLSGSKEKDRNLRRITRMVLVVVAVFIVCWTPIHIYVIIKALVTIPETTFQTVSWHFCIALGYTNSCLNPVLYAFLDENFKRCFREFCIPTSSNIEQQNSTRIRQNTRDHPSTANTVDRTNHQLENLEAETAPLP
Target sequence (P41143 whole entry, looked up): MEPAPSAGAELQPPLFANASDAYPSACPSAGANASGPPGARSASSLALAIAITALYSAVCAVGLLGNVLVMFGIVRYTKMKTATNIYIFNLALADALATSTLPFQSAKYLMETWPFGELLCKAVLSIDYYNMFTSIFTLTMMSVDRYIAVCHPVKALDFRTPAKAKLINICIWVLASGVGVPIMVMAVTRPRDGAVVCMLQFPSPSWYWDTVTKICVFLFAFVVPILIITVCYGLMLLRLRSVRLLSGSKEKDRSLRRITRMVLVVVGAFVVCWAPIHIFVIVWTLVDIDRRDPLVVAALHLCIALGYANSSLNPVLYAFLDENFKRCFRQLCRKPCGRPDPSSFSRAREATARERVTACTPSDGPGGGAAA
HTR5A inv ctr = inverse agonist of human HTR5A in OPRM1-OPRD1 counter-screen. inhibition, % at 9.3 µM. 0.083% of 340,000 active. AID 504634. HTR5A cell line, luminescence, inverse agonism. P47898; in the data active = inhibition mostly above about 23%, no sharp cut-off; inactive = mostly below about 18%
MIN6 prolif = MIN6 beta-cell proliferation induction. 0.29% of 330,000 active. MIN6 cells proliferation, ATPlite luminescence, 48 h; cells starved in 0.2% serum; 100% = growth in 10% serum. proliferation, % at 10 µM;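 active = compounds whose signal lies at least 3.5 SD above the mean of all wells on their plate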
HTR5A ag ctr = counter-screen for OPRM1-OPRD1 agonists: human HTR5A agonism | activation, % at 9.3 µM | HTR5A agonist assay, luminescence, cell-based | 0.61% of 340,000 active | P47898 | AID 504692; in the data active = activation mostly above about 9.5%, no sharp cut-off; inactive = mostly below about 7.6%
pCIP destab = lowers stability of the mouse p/CIP coactivator protein; Q05BA5; F442A p/CIP-EGFP cells, EGFP fluorescence, 16 h; decrease of EGFP signal, % at 10 µM; 0.01% of 290,000 active; AID 1984;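 active = EGFP signal decrease of at least 30% at 10 µM or well 3 SD below plate mean, unless failing retest; inactive = the rest, including hits failing retest or dose response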
OPRM1-OPRD1 inv = mu-delta opioid heterodimer inverse agonism; P35372+P41143; cell-based MOR-DOR heterodimer luminescence; inhibition, % at 9.3 µM; 0.21% of 340,000 active; AID 504357; in the data active = inhibition above about 22%, passing the limit was not always enough
OPRM1-D1 ag cf = OPRM1-OPRD1 heterodimer agonism, confirmation. shares compounds with MOR-DOR ag. cells, MOR-DOR heterodimerization, luminescence complementation. activation, % at 9.3 µM. 45% of 830 active
HTR5A ag ctr2 = activates human HTR5A in OPRM1-OPRD1 agonist counter-screen; shares compounds with MOR-DOR ag; HTR5A agonist counterscreen, cell luminescence; activation, % at 9.3 µM; 8% of 830 active; AID 504905; in the data active = activation above about 17%
Large screens that a line does not name were inactive (follow-up assays come after a bar, where shown). Cut-off read from the data, not from the text of the source, unless noted: active = activation above about 18%; inactive = the rest.

CCCN1C(=O)c2ccccc2NC1c1ccc(OC)c(CSc2ccccn2)c1 (stereo unspecified)	MOR-DOR ag 22 | OPRM1-D1 ag cf inactive | HTR5A ag ctr2 inactive
O=C(Nc1ccc(OC(F)F)cc1)c1cc(S(=O)(=O)N2CCCCC2)ccc1N1CCOCC1	none (no result: pCIP destab)
COc1ccc(/C=N/Nc2cc(C)nc3ccc(Br)cc23)cc1	MOR-DOR ag 21 | OPRM1-D1 ag cf inactive | HTR5A ag ctr2 inactive
CC1CCC2(CC1)NC(=O)N(CC(=O)N1CCN(S(=O)(=O)c3ccc4c(c3)CCC4)CC1)C2=O (stereo unspecified)	none (no result: pCIP destab)
CCc1ccc(C(=O)c2cnc3ccc(OC)cc3c2N2CCN(CC)CC2)cc1	MOR-DOR ag 111 | OPRM1-D1 ag cf inactive | HTR5A ag ctr2 inactive
COC(=O)c1[nH]c2ccc(F)cc2c1NC(=O)Nc1ccc(OC)cc1	MOR-DOR ag 23 | OPRM1-D1 ag cf inactive | HTR5A ag ctr2 inactive
Cc1ccc2nc(N(CCCN(C)C)C(=O)c3ccc(S(=O)(=O)N4CCc5ccccc5C4)cc3)sc2c1	MOR-DOR ag 130 | OPRM1-D1 ag cf 44 | HTR5A ag ctr2 inactive
COc1ccccc1NC(=O)c1sc2nc(C)cc(C)c2c1N	MOR-DOR ag 24 (no result: pCIP destab) | OPRM1-D1 ag cf 108 | HTR5A ag ctr2 inactive
Cn1cccc1C(C#N)(CC#N)c1cccc(F)c1C#N (stereo unspecified)	none
COc1ccccc1CNS(=O)(=O)c1cc(C(=O)N(C)Cc2cccnc2)c(Cl)cc1Cl	none (no result: MIN6 prolif, pCIP destab)
COc1ccc(C2Nc3ccccc3C(=O)N2Cc2ccco2)cc1COc1ccc(F)cc1 (stereo unspecified)	MOR-DOR ag 38 | OPRM1-D1 ag cf 26 | HTR5A ag ctr2 inactive
Cc1ccnc(NC(=O)c2ccccc2[N+](=O)[O-])c1	none
C=CCNC(=O)c1cc(-c2ccncc2)nc2c(C)cc(C)cc12	none
O=C(c1ccc(F)cc1)N1CCCC(C(=O)N2CCc3ccccc3C2)C1 (stereo unspecified)	none
COC(=O)C1=C(C)N(Cc2ccccc2)C(=NCc2cccc(C(F)(F)F)c2)N[C@H]1c1cccc(F)c1	MOR-DOR ag 23 | OPRM1-D1 ag cf inactive | HTR5A ag ctr2 21
CNc1nc(NC)c2cn[nH]c2n1	none (no result: MIN6 prolif, pCIP destab)
N#Cc1nc(NCC(F)F)nc(Nc2cc(F)cc(F)c2)n1	MOR-DOR ag 21 (no result: pCIP destab) | OPRM1-D1 ag cf inactive | HTR5A ag ctr2 inactive
O=C(O)/C=C/C(=O)N1CCN(c2ccccc2F)CC1	none
COCCn1c(Cc2ccccc2)nnc1SCC(=O)N1CCCC1=O	none (no result: pCIP destab)
C#CC(=O)N(c1cc(OC)ccc1OC)C(C(=O)NC1CCCC1)c1cccs1 (stereo unspecified)	MOR-DOR ag 37 | OPRM1-D1 ag cf inactive | HTR5A ag ctr2 20
C=C1C(=O)OC2C1CCC(C)C1C=CC(=O)C12C (stereo unspecified)	none (no result: MIN6 prolif, pCIP destab)
O=C(Nc1cc(Cl)cc(Cl)c1)c1ccc(Cn2c(=O)[nH]c3ccsc3c2=O)cc1	MOR-DOR ag 25 | OPRM1-D1 ag cf inactive | HTR5A ag ctr2 inactive
Cc1cc2[nH]c3c(c[n+](C)c4ccccc34)c2cc1C	none
CCc1ccc(Nc2n[n+](-c3ccccc3)c(-c3c(Cl)cccc3Cl)s2)cc1	MOR-DOR ag 27 | OPRM1-D1 ag cf 73 | HTR5A ag ctr2 inactive
Cc1ccc(C)c(N2CCN(C(=S)Nc3ccc4nc(N5CCN(C)CC5)cc(C)c4c3)CC2)c1	MOR-DOR ag 18 | OPRM1-D1 ag cf 22 | HTR5A ag ctr2 inactive
O=C(Nc1ccc(Cl)c(S(=O)(=O)N2CCOCC2)c1)c1ccncc1	none (no result: pCIP destab)
CC(OC(=O)/C=C/c1ccccc1)C(=O)N1CCc2ccccc21 (stereo unspecified)	none (no result: pCIP destab)
Cc1cc(C)c(NC(=O)Cn2nnc(C(=O)NCc3cccs3)c2N)c(C)c1	MOR-DOR ag 22 | OPRM1-D1 ag cf inactive | HTR5A ag ctr2 inactive
Cc1ccc(COn2c(-c3ccc(Cl)cc3Cl)nc3ncccc32)cc1	MOR-DOR ag 77 | OPRM1-D1 ag cf inactive | HTR5A ag ctr2 35
COc1ccc2c(Cl)c(-c3nnc4n3CCCCC4)sc2c1	MOR-DOR ag 81 | OPRM1-D1 ag cf inactive | HTR5A ag ctr2 inactive
CC1CCN(S(=O)(=O)c2ccc3c(c2)C(=NO)c2cc(S(=O)(=O)N4CCC(C)CC4)ccc2-3)CC1	MOR-DOR ag 30 (no result: pCIP destab) | OPRM1-D1 ag cf inactive | HTR5A ag ctr2 inactive
COC(=O)c1cc(C)ccc1/C=C1/Cc2c(C)cc(C)cc2C1=O	none (no result: MIN6 prolif, pCIP destab)
CC1=CC(C)(C)N=C(Nc2nc(C)c3cc(C)cc(C)c3n2)N1	MOR-DOR ag 19 | OPRM1-D1 ag cf 21 | HTR5A ag ctr2 inactive
O=C1NCN(c2ccccc2)C12CCN(CCCC(c1ccc(F)cc1)c1ccc(F)cc1)CC2	MOR-DOR ag 31 | OPRM1-D1 ag cf inactive | HTR5A ag ctr2 inactive
CCOc1ccccc1-n1c(SC(C)C(=O)NCC2CCCO2)nc2ccccc2c1=O (stereo unspecified)	none (no result: pCIP destab)
CN(C)CCCN(C(=O)c1ccc(S(=O)(=O)N2CCc3ccccc3C2)cc1)c1nc2ccc(F)cc2s1	MOR-DOR ag 655 | OPRM1-D1 ag cf active | HTR5A ag ctr2 inactive
CCCN(C(=O)COc1ccc(C(C)=O)cc1OC)C1CCS(=O)(=O)C1 (stereo unspecified)	none (no result: pCIP destab)
CC(C)C(=O)NCCc1nc2ccccc2n1CCCOc1ccc(Cl)cc1	none
CN(CC(=O)Nc1ccc(OC(F)(F)F)cc1)C(=O)/C=C/c1cc2c(cc1[N+](=O)[O-])OCO2	none (no result: pCIP destab)
FC(F)(F)c1cnc(Nc2ccc(N3CCOCC3)cc2)c(Cl)c1	MOR-DOR ag 28 | OPRM1-D1 ag cf inactive | HTR5A ag ctr2 inactive
COc1ccccc1N1CC(C(=O)Nc2ccc(N3CCOCC3)cc2)CC1=O (stereo unspecified)	none (no result: pCIP destab)
CCOc1ccc2[nH]c3c(N4CCN(c5ccccn5)CC4)ncnc3c2c1	MOR-DOR ag 35 | OPRM1-D1 ag cf 19 | HTR5A ag ctr2 inactive
COc1cccc(C2c3[nH]c4ccccc4c3C[C@H]3C(=O)N(CCCOC(C)C)CC(=O)N23)c1 (stereo partly specified)	MOR-DOR ag 18 | OPRM1-D1 ag cf inactive | HTR5A ag ctr2 inactive
CC(O)CNc1ccc(-c2n[nH]c(=O)c3ccccc23)cc1[N+](=O)[O-] (stereo unspecified)	none
COc1ccc(C2Nc3ccccc3C(=O)N2Cc2ccco2)cc1CN1C(=O)c2ccccc2C1=O (stereo unspecified)	none
